Where “and” joins values, the source holds several entries; their conditions need not be identical. Equal values may be shown once. Inconclusive results are not listed. Calls of active or inactive are those of the source. Calls come from the whole dose curve; as a rule, active = well fitted curve in the direction sought with a large enough effect; inconclusive = small, poorly fitted or top-dose-only effect, or another doubt; inactive = no such curve, though single readings can be large; an effect the other way counts as inactive or inconclusive.
Key:
[1] = target: Cytochrome P450 2D6 (Homo sapiens) (UniProt P10635); experiment: qHTS Assay for Inhibitors and Substrates of Cytochrome P450 2D6 (AID 891)
How it was run: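 Human CYP2D6 (5 nM) with 30 uM Luciferin-ME EGE (at Km) in 100 mM KPO4, compound preincubated 10 min, then NADPH regeneration system for 60 min at room temperature. Luciferin read by luminescence; normalized to 1.43 uM quinidine.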

AA1029 = experiment: qHTS profiling for inhibitors of Plasmodium falciparum proliferation (AID 504749); settings: P. falciparum in erythrocytes, SYBR Green DNA, 72 h; series mostly up to 28.7 µM
How it was run: (§1)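 Readout was DNA-dye fluorescence from lysed cultures, ex 485/em 535 nm. Parasitized red cells had grown 72 h with compound; data scaled between 0.29 uM artemisinin and DMSO wells and corrected using vehicle-only plates.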

AS120 = experiment: as above; settings: P. falciparum in erythrocytes, SYBR Green DNA, 72 h; series mostly up to 28.7 µM
How it was run: as §1

ATS95 = experiment: as above; settings: P. falciparum in erythrocytes, SYBR Green DNA, 72 h; series mostly up to 28.7 µM
How it was run: as §1

CP185 = experiment: as above; settings: P. falciparum in erythrocytes, SYBR Green DNA, 72 h; series mostly up to 28.7 µM
How it was run: as §1

CP194 = experiment: as above; settings: P. falciparum in erythrocytes, SYBR Green DNA, 72 h; series mostly up to 28.7 µM
How it was run: as §1

CP201 = experiment: as above; settings: P. falciparum in erythrocytes, SYBR Green DNA, 72 h; series mostly up to 28.7 µM
How it was run: as §1

CP238 = experiment: as above; settings: P. falciparum in erythrocytes, SYBR Green DNA, 72 h; series mostly up to 28.7 µM
How it was run: as §1

CP291 = experiment: as above; settings: P. falciparum in erythrocytes, SYBR Green DNA, 72 h; series mostly up to 28.7 µM
How it was run: as §1

CP305 = experiment: as above; settings: P. falciparum in erythrocytes, SYBR Green DNA, 72 h; series mostly up to 28.7 µM
How it was run: as §1

CP329 = experiment: as above; settings: P. falciparum in erythrocytes, SYBR Green DNA, 72 h; series mostly up to 28.7 µM
How it was run: as §1

DIV14 = experiment: as above; settings: P. falciparum in erythrocytes, SYBR Green DNA, 72 h; series mostly up to 28.7 µM
How it was run: as §1

DIV30 = experiment: as above; settings: P. falciparum in erythrocytes, SYBR Green DNA, 72 h; series mostly up to 28.7 µM
How it was run: as §1

GB4 = experiment: as above; settings: P. falciparum in erythrocytes, SYBR Green DNA, 72 h; series mostly up to 28.7 µM
How it was run: as §1

ICS = experiment: as above; settings: P. falciparum in erythrocytes, SYBR Green DNA, 72 h; series mostly up to 28.7 µM
How it was run: as §1

P93_24 = experiment: as above; settings: P. falciparum in erythrocytes, SYBR Green DNA, 72 h; series mostly up to 28.7 µM
How it was run: as §1

P94_40 = experiment: as above; settings: P. falciparum in erythrocytes, SYBR Green DNA, 72 h; series mostly up to 28.7 µM
How it was run: as §1

PC26 = experiment: as above; settings: P. falciparum in erythrocytes, SYBR Green DNA, 72 h; series mostly up to 28.7 µM
How it was run: as §1

TAB165 = experiment: as above; settings: P. falciparum in erythrocytes, SYBR Green DNA, 72 h; series mostly up to 28.7 µM
How it was run: as §1

CP315 = experiment: as above; settings: P. falciparum in erythrocytes, SYBR Green DNA, 72 h; series mostly up to 28.7 µM
How it was run: as §1

Measured: Potency
Note: nearly all actives have a fitted effect of over 60% in size.
Potency is the fitted concentration of half-maximal effect.

Sequence of Cytochrome P450 2D6 (Homo sapiens) (P10635 whole entry, looked up): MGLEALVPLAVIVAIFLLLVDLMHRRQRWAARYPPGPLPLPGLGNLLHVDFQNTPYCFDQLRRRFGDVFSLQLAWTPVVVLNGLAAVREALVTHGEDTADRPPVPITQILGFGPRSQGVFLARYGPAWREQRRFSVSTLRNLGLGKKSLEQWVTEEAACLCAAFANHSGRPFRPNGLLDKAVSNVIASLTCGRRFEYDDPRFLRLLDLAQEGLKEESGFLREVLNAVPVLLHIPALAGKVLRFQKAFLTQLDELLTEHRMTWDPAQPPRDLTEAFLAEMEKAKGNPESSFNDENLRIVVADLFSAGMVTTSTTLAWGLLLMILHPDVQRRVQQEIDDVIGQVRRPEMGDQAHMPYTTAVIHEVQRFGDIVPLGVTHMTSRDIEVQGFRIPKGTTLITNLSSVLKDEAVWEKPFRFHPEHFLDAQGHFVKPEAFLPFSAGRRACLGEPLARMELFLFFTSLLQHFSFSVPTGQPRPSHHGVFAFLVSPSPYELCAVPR

CC(C)CN1CC2(CCN(C(=O)c3ccncc3)CC2)C1
active: [1] 3.98 µM

C[N+]1(C)[C@@H]2CC[C@H]1CC(OC(=O)[C@@H](CO)c1ccccc1)C2 (some centres not stated)
not listed: [1] | CP315
inactive: all other assays above

ClC1=C(Cl)C2(Cl)C3C4CC(C5OC45)C3C1(Cl)C2(Cl)Cl (configuration not stated)
not listed: [1] | ATS95 | CP291 | ICS | P94_40
inactive: all other assays above

CC[C@@H]1[C@@H]2C[C@H]3[C@H]4N(C)c5ccccc5[C@@]45C[C@@H]([C@@H]2[C@@H]5O)N3[C@H]1O
active: [1] 3.98 µM
not listed: AS120 | DIV14 | ICS | P93_24 | P94_40
inactive: all other assays above

C[C@H](NC(C)(C)C)C(=O)c1cccc(Cl)c1
not listed: [1] | ICS
inactive: all other assays above

COc1cc2c(cc1O)[C@H]1Cc3ccc(OC)c(O)c3CN1CC2
active: [1] 0.0316 µM

N[C@H]1C[C@H]1c1ccccc1
not listed: [1]
inactive: all other assays above

CC[C@@]1(c2ccc(N)cc2)CCC(=O)NC1=O
not listed: [1]
inactive: all other assays above

CC(C)N(CC[C@@](C(N)=O)(c1ccccc1)c1ccccn1)C(C)C
not listed: [1] | GB4
inactive: all other assays above

NCC[C@H](O)C(=O)N[C@H]1C[C@@H](N)[C@@H](O[C@H]2O[C@@H](CN)[C@@H](O)[C@@H](O)[C@@H]2N)[C@@H](O[C@H]2O[C@@H](CO)[C@@H](O)[C@@H]2O)[C@@H]1O
not listed: [1]
inactive: all other assays above

C=C[C@H]1CN2CC[C@@H]1C[C@H]2[C@@H](O)c1ccnc2ccccc12
active: [1] 3.16 µM and 501 nM

CNC[C@H](O)c1ccc(O)cc1
inactive: all assays above

CN1[C@@H](C[C@@H](O)c2ccccc2)CCC[C@@H]1C[C@H](O)c1ccccc1
active: [1] 0.631 µM

CCN(CC)C(=O)N[C@@H]1C[C@H]2c3cccc4[nH]cc(c34)C[C@@H]2N(C)C1
active: [1] 0.0158 µM

C[N+]1([O-])[C@@H]2CC[C@H]1CC(OC(=O)[C@@H](CO)c1ccccc1)C2 (some centres not stated)
not listed: [1] | CP201
inactive: all other assays above

CN1CCc2cc3c(cc2[C@@H]1O)OCO3
active: [1] 7.94 µM

CN1Cc2c(ccc3c2OCO3)[C@@H]2[C@@H](O)Cc3cc4c(cc3[C@@H]21)OCO4
active: [1] 199 nM and 79.4 nM

CC[N@+]1(C)CCC[C@@H](OC(=O)C(O)(c2ccccc2)c2ccccc2)C1
active: [1] 5.01 µM

CN1CC[C@]2(C)c3cc(O)ccc3N(C)[C@@H]12
active: [1] 25.1 µM

CS(=N)(=O)CC[C@@H](N)C(=O)O (some centres not stated)
inactive: [1]

COc1cc2c(cc1OC)[C@H](C)NCC2
inactive: [1]

CC[C@]1(c2cccc(O)c2)CCCCN(C)C1
inactive: CP201 | CP315 | ICS | P93_24
active: GB4 4.55 µM

CN1C[C@H](CO)C=C2c3cccc4[nH]cc(c34)C[C@@H]21
active: [1] 0.126 µM

COc1ccc2c(c1OC)C(=O)O[C@H]2[C@H]1c2cc3c(cc2CCN1C)OCO3
inactive: [1]

COc1cc2c(cc1O)C[C@H]1c3c(cc(O)c(OC)c3-2)CCN1C
active: [1] 7.94 µM

CC[C@H]1CN2CC[C@@H]1C[C@H]2[C@@H](O)c1ccnc2ccc(OC)cc12
active: [1] 3.16 µM

CC1=C2[C@@H]3OC(=O)[C@@H](C)[C@@H]3CC[C@]2(C)C=CC1=O
not listed: [1] | AA1029 | AS120 | CP185 | CP238 | P93_24 | TAB165
inactive: all other assays above
